Experimental data taken from PubChem BioAssay AID1159580 (chemical genetic matrix, 2015).
The whole screen tested about 5,500 compounds, of which about 2,000 (36%) were called active. Another 18% or so got no clear call; they are omitted. Rule as the data show it: active = normalized growth mostly below about 0.91 (no sharp cut-off); inconclusive = no clear call, values can overlap the other calls; inactive = mostly above about 0.92. The list shows a part of the results.

Test: chemical genetic growth profiling, strain panel (AID 1159580);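 also: tested at 20 µM; growth read once vehicle control cultures reached saturation at 30 °C; 1 = growth at the plate median or of vehicle wells; lower values mean less growth of the strain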
Conditions: growth OD

Measured: normalized growth

COc1cc2cc3c4cc(OC)c(OC)cc4cc[n+]3c(C)c2cc1OC
inactive: S. cerevisiae deletion strains, locus YJR043C, strain POL32, stronger effect = lower value 0.98 | S. cerevisiae deletion strains, locus YJR066W, strain TOR1, stronger effect = lower value 0.964 | S. cerevisiae deletion strains, locus YKL009W, strain mrt4, stronger effect = lower value 0.997 | S. cerevisiae deletion strains, locus YKL068W, stronger effect = lower value 1.01 | S. cerevisiae deletion strains, locus YKL085W, strain MDH1 (second series), stronger effect = lower value 1.03 | S. cerevisiae deletion strains, locus YKL085W, strain MDH1, stronger effect = lower value 1.03 | S. cerevisiae deletion strains, locus YKL160W, strain elf1, stronger effect = lower value 0.988 | S. cerevisiae deletion strains, locus YKL190W, strain CNB1, stronger effect = lower value 1.01 | S. cerevisiae deletion strains, locus YKR001C, strain vps1, stronger effect = lower value 1.05 | S. cerevisiae deletion strains, locus YKR026C, strain gcn3, stronger effect = lower value 1.02 | S. cerevisiae deletion strains, locus YKR091W, strain srl3, stronger effect = lower value 1 | S. cerevisiae deletion strains, locus YLL001W, strain dnm1, stronger effect = lower value 1.01 | S. cerevisiae deletion strains, locus YLL026W, stronger effect = lower value 1.02 | S. cerevisiae deletion strains, locus YLL041C, strain sdh2, stronger effect = lower value 1.02 | S. cerevisiae deletion strains, locus YLR027C, strain aat2, stronger effect = lower value 1.03 | S. cerevisiae deletion strains, locus YLR039C, strain RIC1, stronger effect = lower value 1.11 | S. cerevisiae deletion strains, locus YLR058C, strain SHM2, stronger effect = lower value 0.998 | S. cerevisiae deletion strains, locus YLR102C, strain apc9, stronger effect = lower value 1.01 | S. cerevisiae deletion strains, locus YLR113W, strain HOG1, stronger effect = lower value 0.992 | S. cerevisiae deletion strains, locus YLR221C, strain rsa3, stronger effect = lower value 1.02 | S. cerevisiae deletion strains, locus YLR258W, strain gsy2, stronger effect = lower value 0.982 | S. cerevisiae deletion strains, locus YLR262C, strain YPT6 (second series), stronger effect = lower value 1.03 | S. cerevisiae deletion strains, locus YLR262C, strain YPT6, stronger effect = lower value 1.14 | S. cerevisiae deletion strains, locus YLR268W, strain sec22, stronger effect = lower value 1.02 | S. cerevisiae deletion strains, locus YLR320W, strain mms22, stronger effect = lower value 1 | S. cerevisiae deletion strains, locus YLR330W, strain CHS5, stronger effect = lower value 1.01 | S. cerevisiae deletion strains, locus YLR342W, strain FKS1 (second series), stronger effect = lower value 0.98 | S. cerevisiae deletion strains, locus YLR342W, strain FKS1, stronger effect = lower value 1.02 | S. cerevisiae deletion strains, locus YLR357W, strain rsc2, stronger effect = lower value 1.01 | S. cerevisiae deletion strains, locus YLR370C, strain arc18, stronger effect = lower value 1.02 | S. cerevisiae deletion strains, locus YLR371W, strain rom2, stronger effect = lower value 1.02 | S. cerevisiae deletion strains, locus YLR384C, strain iki3, stronger effect = lower value 1.01 | S. cerevisiae deletion strains, locus YLR418C, strain cdc73, stronger effect = lower value 0.966 | S. cerevisiae deletion strains, locus YML016C, strain PPZ1, stronger effect = lower value 1.02 | S. cerevisiae deletion strains, locus YML032C, strain rad52, stronger effect = lower value 0.925 | S. cerevisiae deletion strains, locus YML120C, strain ndi1, stronger effect = lower value 1 | S. cerevisiae deletion strains, locus YML124C, strain tub3, stronger effect = lower value 1.01 | S. cerevisiae deletion strains, locus YMR058W, strain fet3, stronger effect = lower value 1.02 | S. cerevisiae deletion strains, locus YMR078C, strain ctf18, stronger effect = lower value 1.02 | S. cerevisiae deletion strains, locus YMR125W, strain sto1, stronger effect = lower value 0.999 | S. cerevisiae deletion strains, locus YMR129W, stronger effect = lower value 1.01 | S. cerevisiae deletion strains, locus YMR205C, strain PFK2, stronger effect = lower value 0.979 | S. cerevisiae deletion strains, locus YMR223W, strain ubp8, stronger effect = lower value 0.982 | S. cerevisiae deletion strains, locus YMR231W, strain pep5, stronger effect = lower value 0.949 | S. cerevisiae deletion strains, locus YMR307W, strain GAS1, stronger effect = lower value 1.02 | S. cerevisiae deletion strains, locus YNL067W, strain RPL9B, stronger effect = lower value 1.01 | S. cerevisiae deletion strains, locus YNL071W, strain lat1, stronger effect = lower value 1 | S. cerevisiae deletion strains, locus YNL183C, strain NPR1, stronger effect = lower value 0.938 | S. cerevisiae deletion strains, locus YNL209W, strain ssb2, stronger effect = lower value 1 | S. cerevisiae deletion strains, locus YNL233W, strain BNI4, stronger effect = lower value 0.995 | S. cerevisiae deletion strains, locus YNL248C, strain rpa49, stronger effect = lower value 1.01 | S. cerevisiae deletion strains, locus YNL250W, strain rad50, stronger effect = lower value 1 | S. cerevisiae deletion strains, locus YNL271C, strain bni1, stronger effect = lower value 1.02 | S. cerevisiae deletion strains, locus YNL298W, strain CLA4, stronger effect = lower value 1.01 | S. cerevisiae deletion strains, locus YNL307C, strain MCK1, stronger effect = lower value 1.01 | S. cerevisiae deletion strains, locus YNL322C, strain KRE1 (second series), stronger effect = lower value 1 | S. cerevisiae deletion strains, locus YNR049C, strain mso1, stronger effect = lower value 1.04 | S. cerevisiae deletion strains, locus YNR052C, strain pop2, stronger effect = lower value 0.978 | S. cerevisiae deletion strains, locus YOL006C, strain TOP1, stronger effect = lower value 1.04 | S. cerevisiae deletion strains, locus YOL012C, strain htz1 1.07 | S. cerevisiae deletion strains, locus YOL147C, strain pex11, stronger effect = lower value 1.03 | S. cerevisiae deletion strains, locus YOR001W, strain rrp6, stronger effect = lower value 1.03 | S. cerevisiae deletion strains, locus YOR061W, strain CKA2, stronger effect = lower value 1.01 | S. cerevisiae deletion strains, locus YOR069W, strain VPS5, stronger effect = lower value 1.01 | S. cerevisiae deletion strains, locus YOR070C, strain gyp1, stronger effect = lower value 1.02 | S. cerevisiae deletion strains, locus YOR080W, strain dia2, stronger effect = lower value 1.01 | S. cerevisiae deletion strains, locus YOR083W, strain WHI5, stronger effect = lower value 0.985 | S. cerevisiae deletion strains, locus YOR106W, strain vam3, stronger effect = lower value 0.981 | S. cerevisiae deletion strains, locus YOR136W, strain idh2, stronger effect = lower value 1.02 | S. cerevisiae deletion strains, locus YOR144C, strain elg1, stronger effect = lower value 1.01 | S. cerevisiae deletion strains, locus YOR184W, strain ser1, stronger effect = lower value 0.993 | S. cerevisiae deletion strains, locus YOR231W, strain MKK1, stronger effect = lower value 0.983 | S. cerevisiae deletion strains, locus YOR265W, strain rbl2, stronger effect = lower value 1.01 | S. cerevisiae deletion strains, locus YOR270C, strain vph1, stronger effect = lower value 1.08 | S. cerevisiae deletion strains, locus YOR290C, strain snf2, stronger effect = lower value 0.982 | S. cerevisiae deletion strains, locus YOR316C, strain cot1, stronger effect = lower value 1.02 | S. cerevisiae deletion strains, locus YPL051W, strain arl3, stronger effect = lower value 1.02 | S. cerevisiae deletion strains, locus YPL055C, strain LGE1, stronger effect = lower value 0.999 | S. cerevisiae deletion strains, locus YPL078C, strain atp4, stronger effect = lower value 1 | S. cerevisiae deletion strains, locus YPL106C, strain sse1, stronger effect = lower value 0.983 | S. cerevisiae deletion strains, locus YPL240C, strain hsp82, stronger effect = lower value 1 | S. cerevisiae deletion strains, locus YPL256C, strain CLN2, stronger effect = lower value 0.968 | S. cerevisiae deletion strains, locus YPR119W, strain clb2, stronger effect = lower value 1.01 | S. cerevisiae deletion strains, locus YPR141C, strain kar3, stronger effect = lower value 1.01 | S. cerevisiae deletion strains, locus YPR163C, strain tif3, stronger effect = lower value 1.01 | S. cerevisiae deletion strains, locus YPR167C, strain met16, stronger effect = lower value 0.997 | S. cerevisiae deletion strains, strain wtn01, stronger effect = lower value 1.02 | S. cerevisiae strains, strain wild type, stronger effect = lower value 1
